From PubChem BioAssay AID624246 (National Center for Advancing Translational Sciences (NCATS), 2012)
The whole screen tested about 370,000 compounds, of which about 100 (0.027%) were called active. A call without a number means that no potency is given here. The call rests on the fitted dose curve; in most records, active means well fitted inhibition curve with a large enough effect in the polarisation, with a control signal flat; inconclusive means small, poorly fitted or top-dose-only effect, or effect the other way, or a change in a side signal; inactive means no such curve, though single readings can be large or run the other way; the % refers to the polarisation. For the sample, actives were picked, then their nearest neighbours and some compounds at random.

The molecules below were run against Transcriptional regulator ERG (Homo sapiens) (UniProt P11308) (assay: qHTS for Small Molecule Inhibitors of the ERG Ets/DNA interaction). Conditions: fluorescence polarization, His-ERG Ets domain / labelled DNA; series mostly up to 76.9 µM.
Transcriptional regulator ERG (Homo sapiens), sequence (P11308 whole entry, looked up, the tested form may be a part): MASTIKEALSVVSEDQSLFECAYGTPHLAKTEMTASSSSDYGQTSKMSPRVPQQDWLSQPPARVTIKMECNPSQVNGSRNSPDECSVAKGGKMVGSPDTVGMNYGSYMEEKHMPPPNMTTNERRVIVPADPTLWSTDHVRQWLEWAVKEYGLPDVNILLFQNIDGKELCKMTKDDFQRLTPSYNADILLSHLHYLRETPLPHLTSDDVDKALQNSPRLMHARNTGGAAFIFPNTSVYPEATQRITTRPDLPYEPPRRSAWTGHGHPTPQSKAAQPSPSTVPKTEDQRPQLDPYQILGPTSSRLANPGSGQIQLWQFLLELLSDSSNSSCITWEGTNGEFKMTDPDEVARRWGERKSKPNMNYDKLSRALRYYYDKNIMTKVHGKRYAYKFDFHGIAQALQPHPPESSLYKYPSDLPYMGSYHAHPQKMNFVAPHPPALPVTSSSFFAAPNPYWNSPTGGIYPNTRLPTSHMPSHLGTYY
Description: The Ets family of proteins is a family of ~30 conserved transcription factors defined by the presence of an ~85 amino acid domain referred to as the Ets domain, which mediates sequence-specific DNA binding to a core DNA element GGAA/T.The Ets family member ERG has been linked to several neoplasms. […] More extensive studies of the effects of over-expression of ERG in prostate cells have recently been carried out and have shown that over-expression of ERG results in increased invasion. […] We will carry out a high throughout screen to identify inhibitors of the interaction between ERG and DNA using a fluorescence polarization (FP) assay with a His-tagged ERG Ets domain and fluorescently-labeled DNA probes to develop small molecule inhibitors of this interaction as probes to test this hypothesis and lay the groundwork for the development of targeted therapies against ERG. NIH Molecular Libraries Probe Production Network [MLPCN] NIH Chemical Genomics Center [NCGC] Grant: NS066464 PI Name: John Bushweller, University of Virgina
1.5 ul of protein solution (1 uM ERG domain in 300mM KCl, 50mM Tris-HCl, 1mM EDTA, 1mM DTT, pH 7.5); 20 nl Control plate and compound library plate; 1.5 ul mixture of 5 nM Fluorescein-DNA and 100nM Texas-615-DNA solution in same buffer as above solution; measure fluorescence polarization sequentially for fluorescein (Excitation = 480 nm, Emission = 535s, 535p nm) and Texas red (Excitation = 555 nm, Emission = 632s, 632p nm).
Potency means the concentration at half of the fitted maximal effect.

Row | Structure (SMILES) | Potency
1 | Cc1sc(C2C(C#N)=C(N)N(c3cccc(Cl)c3)C3=C2C(=O)CCC3)cc1CN1CCOCC1 (configuration not stated) | inactive
2 | COc1cccc(Cn2c(CNS(=O)(=O)c3ccc(Cl)s3)nc3cccnc32)c1 | inactive
3 | Cc1ccc(-n2ncc(C(=O)N(C)Cc3ccccc3)c2-n2cccc2)cc1 | inactive
4 | CCOc1ccccc1C(=O)NCc1ccc2c(c1)CCN2C(=O)c1ccc(F)cc1 | inactive
5 | Cc1nn2c(=O)cc(COC(=O)CNC(=O)c3ccc(F)cc3)nc2s1 | inactive
6 | COc1ccccc1CNC(=O)c1ccccc1NC(=O)c1nsc2ccccc12 | inactive
7 | CC(C)Cn1c(=O)c2ccccc2n2c(CCC(=O)N3CCN(c4cccc(Cl)c4)CC3)nnc12 | inactive
8 | O=C(CN1CCN(Cc2ccc(Cl)cc2)C1=O)NCc1ccc(F)cc1 | inactive
9 | COc1ncnc2c1N=C1CC(C)(C)CC(N)=C1S2 | 35.5 µM (active)
10 | CCS(=O)(=O)N1CCC(n2c(C)nc3cccnc32)CC1 | inactive
11 | COCCn1c(C)cc(C(=O)COC(=O)CNC(=O)c2ccco2)c1C | 7.94 µM (active)
12 | CSc1nc(Nc2ccc(F)cc2)cc(-c2ccccc2)n1 | inactive
13 | CCOC(=O)c1cccc(NC(=O)C(Cc2ccccc2)NS(=O)(=O)c2cccc3nsnc23)c1 (configuration not stated) | inactive
14 | Cc1ccc(NC(=O)CSc2nc3c(c(=O)[nH]2)CN(Cc2ccc4c(c2)OCO4)CC3)cc1C | inactive
15 | CCCN1C(=O)C(O)(CC(=O)c2ccc(CC)cc2)c2cc(Br)ccc21 (configuration not stated) | inactive
16 | COc1cccc(Cn2c(SCc3ccc(C(=O)N4CCCCC4)cc3)nc3ccncc32)c1 | inactive
17 | COc1ccc(-c2nc(CN3CCC(C(=O)NCCN(CC(C)C)CC(C)C)CC3)c(C)o2)cc1OC | inactive
18 | O=C(CSc1nc(=O)[nH]c2c1CCCC2)Nc1cc(C(F)(F)F)ccc1Cl | inactive
19 | CCc1nnc2c3ccccc3nc(N3CCN(c4ccc(C)cc4C)CC3)n12 | inactive
20 | Cc1nnc(NC(=O)CSc2nc3c([nH]c4ccccc43)c(=O)n2-c2cccc(Cl)c2)s1 | inactive
21 | Cc1cc(N2CCCC2)ccc1NC(=O)COc1ccc(Cl)cc1 | inactive
22 | Cc1cc(C)cc(NC(=O)CSc2oc(-c3ccccc3)nc2S(=O)(=O)c2ccc(Cl)cc2)c1 | inactive
23 | CCCn1c2ccccc2c2cnn(CC(=O)N(C)c3ccccc3CC)c(=O)c21 | inactive

Row | Structure (SMILES) | Potency
24 | CC(C)CCNC(=O)CSc1nc2ccccc2nc1Cc1ccc(Cl)cc1 | inactive
25 | COc1ccc(NC(=O)CSc2nccn2C2CCCC2)cc1OC | inactive
26 | Cc1ccc(N2CC(NC(=O)Cc3cccs3)CC2=O)cc1 (configuration not stated) | inactive
27 | Cc1cc(C)cc(OCC(=O)Nc2nc(-c3ccc(F)cc3)ns2)c1 | inactive
28 | CCc1ccc(CNC(=O)c2ccc(CS(=O)c3ccc(Br)cc3)o2)cc1 (configuration not stated) | inactive
29 | Cc1cc(C(=O)COC(=O)CNC(=O)c2ccc(F)cc2)c(C)n1Cc1ccco1 | inactive
30 | CC(=O)c1c(C)n(S(=O)(=O)c2ccc(Cl)cc2)c2ccc(NS(=O)(=O)c3ccc(Cl)cc3)cc12 | inactive
31 | Cc1ccccc1-c1nc2scc(CCNC(=O)C(=O)Nc3ccc(F)cc3F)n2n1 | inactive
32 | Cc1cc(C)cc(OCC(=O)Nc2ccc(N3CCOCC3)cc2N2CCOCC2)c1 | 28.2 µM (active)
33 | CCc1cc2c(cc(C(=O)OC)n2Cc2nc(-c3ccc(C)cc3)oc2C)s1 | inactive
34 | COc1cc(NC(=O)Cn2c(=O)n(Cc3ccco3)c(=O)c3oc4ccccc4c32)cc(OC)c1 | inactive
35 | Cc1ccccc1OCCSc1nc2ccc(NC(=O)c3ccco3)cc2s1 | inactive
36 | Cc1cccc(C(=O)Nc2ccc(-c3nc4ncccc4o3)cc2C)c1 | inactive
37 | Cc1ccc(-c2cn3c(n2)sc2cc(C(=O)NCc4cccs4)ccc23)c(C)c1 | inactive
38 | COc1ccc(NC(C)=O)cc1NC(=O)CN1CCN(c2ccc(F)cc2)CC1 | inactive
39 | O=C(CSc1oc(-c2ccco2)nc1S(=O)(=O)c1ccc(Cl)cc1)c1ccccc1 | inactive
40 | Cc1nnc(N2CCC(C(=O)Nc3ccc(F)cc3)CC2)c2nn(-c3ccc(Cl)cc3)c(C)c12 | inactive
41 | O=C(NCCc1ccc(Cl)cc1)c1ccc2nc(CCc3ccccc3)oc2c1 | inactive
42 | CC1=C(C(=O)N2CCN(c3cccc(C(F)(F)F)c3)CC2)C2(CCCCC2)OC1=O | inactive
43 | CSc1ncc(Cl)c(C(=O)Nc2ccc(S(=O)(=O)N3CCCC(C)C3)cc2)n1 (configuration not stated) | inactive
44 | CC(=O)Nc1ccc(NC(=O)CCCc2nc(-c3ccc(C(C)(C)C)cc3)no2)cc1 | inactive
45 | O=C(NCc1ccccc1Cl)C1=Cc2cc(Br)ccc2OC1 | inactive
46 | CCOc1ccc(-c2cc3nc(C4CCN(C(=O)OC(C)(C)C)CC4)c(C(=O)Nc4ccc(C(=O)OC)cc4)cn3n2)cc1 | inactive

Row | Structure (SMILES) | Potency
47 | CCc1ccccc1N(C)C(=O)C1CCCN(c2ncnc3onc(-c4ccc(F)cc4)c23)C1 (configuration not stated) | inactive
48 | Cc1ccc(NC(=O)c2nc(S(=O)(=O)Cc3cccc(C)c3)ncc2Cl)cc1 | inactive
49 | CCc1ccc(S(=O)(=O)c2nnn3c2nc(N2CCN(CC)CC2)c2sccc23)cc1 | inactive
50 | O=C(CNC(=O)c1ccco1)OCC(=O)c1ccccc1 | inactive
51 | CCCn1c2ccccc2c2cnn(CC(=O)N3CCCC(C(=O)OCC)C3)c(=O)c21 (configuration not stated) | inactive
52 | Cc1c(NC(=O)Nc2ccc(F)c(Cl)c2)c(=O)n(-c2ccccc2)n1C | inactive
53 | O=C(NC1CC(=O)N(c2ccc(F)cc2)C1)c1cccs1 (configuration not stated) | inactive
54 | COc1ccc(CCNC(=O)c2ccc(CSCc3ccc(C)cc3)o2)cc1OC | inactive
55 | COc1ccc(-c2nc(CS(=O)CC(=O)NCc3cccnc3)c(C)o2)cc1OC (configuration not stated) | inactive
56 | CC(=O)Nc1ccc(NC(=O)c2cc3sccc3n2Cc2ccc(F)cc2)cc1 | inactive
57 | CC(C)(C)c1ccc(C(=O)Nc2ccc3c(c2)CCCN3C(=O)c2cccs2)cc1 | inactive
58 | CCOc1ccc(C(=O)/C=C/c2cn(CC(O)CN3CCCCCC3)c3ccccc23)cc1 (configuration not stated) | inactive
59 | Cc1ccc(NC(=O)CSc2nc3ccccc3c3nc(CCn4cncc4C)nn23)cc1F | inactive
60 | Cc1ccc(Cn2c(CNC(=O)Cc3cccc(C)c3)nc3cccnc32)cc1 | inactive
61 | CCCn1c(NCc2ccccc2F)nc2ccccc21 | inactive
62 | Cc1cc(O)c(C(c2ccccc2)N2CCN(c3ccccc3F)CC2)c(=O)n1Cc1ccco1 (configuration not stated) | inactive
63 | Cc1cc(C)nc(NS(=O)(=O)c2ccc(NC(=O)c3cc(=O)c4ccc(C)c(C)c4o3)cc2)n1 | inactive
64 | Cc1cc(C)cc(OCC(=O)Nc2cc(NC(=O)COc3cc(C)cc(C)c3)cc(C(=O)O)c2)c1 | inactive
65 | CCCCc1nn2c(=O)cc(COC(=O)c3ccc(NC(=O)c4ccccc4C)cc3)nc2s1 | inactive
66 | CCc1ccc(CN(Cc2ccco2)C(=O)c2ccccc2Cl)cc1 | inactive
67 | Cc1cccc(N2CCN(C(=O)c3cnc(N4CCCC4)nc3C)CC2)c1C | inactive
68 | CC(=O)Nc1ccc(NC(=O)CSc2nnc3c4cc(Br)ccc4n(C)c3n2)cc1 | inactive
69 | Cc1ccc(C(=O)Nc2ccc3[nH]c(=O)c(=O)[nH]c3c2)cc1 | inactive

Row | Structure (SMILES) | Potency
70 | Cc1ccc(-c2cc(C(F)(F)F)c(C#N)c(SCC(=O)Nc3ccccc3)n2)cc1 | inactive
71 | COc1ccc(OCC(=O)Nc2cccc(C(=O)OCc3cc(=O)n4nc(C)sc4n3)c2)cc1 | inactive
72 | CC(C)c1ccc(NC(=O)CN(C)S(=O)(=O)c2ccc3c(c2)c(=O)n(C)c(=O)n3C)cc1 | inactive
73 | Cc1nn(CC(=O)O)c(=O)c2cc3cc(F)ccc3n12 | inactive
74 | CCc1ccccc1NC(=O)c1sc2nc3c(cc2c1N)CN(Cc1ccccc1)CC3 | inactive
75 | COc1ccccc1CN1CCC(CNC(=O)c2cnn(-c3ccccc3Cl)c2C2CCN(C(=O)OC(C)(C)C)CC2)CC1 | inactive
76 | O=C(CSc1oc(-c2ccco2)nc1S(=O)(=O)c1ccccc1)c1ccc(Cl)cc1 | inactive
77 | Cc1ccc(S(=O)(=O)NCc2nc3nc(C)cc(C)n3n2)cc1 | inactive
78 | COc1ccc(-c2cccc(NS(=O)(=O)c3cc(C)c(OC)c(C)c3C)c2)nn1 | inactive
79 | CCC(=O)N1CCc2cc(Br)cc(S(=O)(=O)Nc3ccc(C)cc3C)c21 | inactive
80 | CCOc1ccc(OCC)c(NC(=O)CN(c2ccc(C)cc2)S(=O)(=O)c2c(C)n[nH]c2C)c1 | inactive
81 | Cc1cccc(C(=O)Nc2ccc(S(=O)(=O)N3CCCCC3c3cccnc3)cc2)c1 (configuration not stated) | inactive
82 | Cc1cc(C)c(NC(=O)CN2C(=O)c3cccnc3Oc3ccc(Cl)cc32)c(C)c1 | inactive
83 | COc1cc(C(=O)Nc2ccc(OCc3cc(=O)n4ccc(C)cc4n3)cc2)cc(OC)c1OC | inactive
84 | COc1ccc(OC)c(CNC(=O)CN2C(=O)CCn3nc(-c4cn(C)c5ccccc45)cc32)c1 | inactive
85 | Cc1ccc(-c2nnc(Nc3ccc(OCC(N)=O)cc3)c3ccccc23)cc1S(=O)(=O)NCC1CCCO1 (configuration not stated) | inactive
86 | O=C(CSc1nc(Nc2ccc(F)c(F)c2)c2ccccc2n1)c1ccc(Cl)cc1 | inactive
87 | CCC(=O)N1CCc2cc(S(=O)(=O)NCCC(=O)Nc3cccc(C)c3C)ccc21 | inactive
88 | CCc1cccc(C)c1NS(=O)(=O)c1ccc(-c2cc(C)no2)s1 | inactive
89 | Cc1cccc(NC(c2cccc(F)c2)c2ccc3ccc(C)nc3c2O)n1 (configuration not stated) | inactive
90 | COc1ccc(C(=O)NCC(c2ccc(N(C)C)cc2)N2CCc3ccccc32)c(OC)c1 (configuration not stated) | inactive
91 | Cc1ccccc1-c1nc(CS(=O)(=O)CC(=O)Nc2cc(Cl)cc(Cl)c2)c(C)o1 | inactive
92 | Cc1ccc(C(=O)N2CCc3cc(CNC(=O)c4ccc(Br)cc4)ccc32)cc1 | inactive

Row | Structure (SMILES) | Potency
93 | CCCc1nn2c(=O)cc(COC(=O)c3ccc(NC(=O)COc4ccc(F)cc4)cc3)nc2s1 | inactive
94 | Cc1ccc(C)c(Nc2nnc(-c3ccc(C)c(S(=O)(=O)N4CCCCC4)c3)c3ccccc23)c1 | inactive
95 | Cc1nnc(SCc2cc(=O)c3cc(F)ccc3[nH]2)n1C | inactive
96 | Cc1ccc(C)c(N2CCN(C(=O)Cn3ncc4c(=O)oc5ccc(C)cc5c43)CC2)c1 | inactive
97 | CCN(CC)CCCC(C)n1c2nc(=O)[nH]c(=O)c-2nc2cc(Cl)ccc21 (configuration not stated) | 35.5 µM (active)
98 | CCOc1ccc(NC(=O)c2c(NCc3cccc(OC)c3OC)sc3c2CCC3)cc1 | inactive
99 | COc1ccc(-c2nc(CS(=O)CC(=O)NCc3ccccn3)c(C)o2)cc1 (configuration not stated) | 35.5 µM (active)
100 | COc1cccc(-c2nc(CS(=O)(=O)CC(=O)N3CCN(c4cc(C)ccc4C)CC3)c(C)o2)c1 | inactive
101 | CCN(CCCNC(=O)Cn1ncc2c3ccccc3n(C)c2c1=O)Cc1ccccc1 | inactive
102 | Cc1cccc(NC(=O)CSc2nnc(CNC(=O)c3cccc(C)c3)n2-c2ccccc2)c1 | inactive
103 | COc1ccc(CNC(=O)CS(=O)Cc2nc(-c3cccc(C)c3)oc2C)cc1 (configuration not stated) | inactive
104 | CC(=O)Nc1cccc(NC(=O)CSc2nccn2Cc2ccc3c(c2)OCO3)c1 | inactive
105 | Cc1cc(C(=O)Nc2cccc(C(F)(F)F)c2)c2c(C)nn(-c3cccc(F)c3)c2n1 | inactive
106 | CCOC(=O)c1ccc(NC(=O)C2CC(=O)N(c3ccc(C(C)C)cc3)C2)cc1 (configuration not stated) | inactive
107 | O=C(CCc1ccccc1)NCc1ccc2c(c1)CCN2C(=O)c1ccccc1 | inactive
108 | Fc1cccc(-n2ncc3c2ncn2nc(-c4ccccc4Cl)nc32)c1 | inactive
109 | CCN(CCCNC(=O)c1cc(Nc2ccc(OC)cc2)nc2ccccc12)c1cccc(C)c1 | inactive
110 | COc1cc(NC(=O)CCn2nc(C)cc2C)cc(OC)c1OC | inactive
111 | Cc1nc(SCC(=O)Nc2ccc(C(=O)O)cc2)n[nH]1 | inactive
112 | O=C(CC1N=C2c3ccccc3N=C(SCc3ccc(F)cc3)N2C1=O)NCc1cccs1 (configuration not stated) | inactive
